Where “and” joins values, the source holds several entries; their conditions need not be identical. Equal entries are not always repeated. The panel holds about 83,000 compounds, 20% with a hit somewhere; the sample as a whole holds those more often.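 Cells were grown in 96-well plates and exposed to the test compound at a single concentration for 48 hours; results are reported as percent growth, with values below 10 considered active.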 Values without a mark were called inactive. Calls of active or inactive are those of the source.

Among the test systems are MCF7 breast; MOLT-4 leukemia; RPMI-8226 leukemia; OVCAR-8 ovarian; OVCAR-5 ovarian; SK-OV-3 ovarian; IGROV1 ovarian; OVCAR-3 ovarian; HS 578T breast; NCI/ADR-RES ovarian; T-47D breast; BT-549 breast; MDA-MB-435 melanoma; SW-620 colon; HCT-116 colon; HCC-2998 colon; KM12 colon; SR leukemia; OVCAR-4 ovarian.
Assay in all cases: NCI-60 one-dose screen, 48 h (100 = growth as untreated, 0 = no growth, -100 = all killed)
Common to all, as to conditions: 10 µM unless noted

For the compound `C=C1C(=O)OC2/C=C(\C)CC/C=C(/C)CC(OC(=O)/C(=C/CO)CO)C12` (configuration not stated), the growth in the assay on MCF7 breast was -85% [100 µM] (active) and -68.3% [100 µM] (active).
Take `CN(C)C(=S)SSC(=S)N(C)C`: the growth was 92.3% in the assay with MOLT-4 leukemia; 85.6% and 70% in the assay with RPMI-8226 leukemia; 95.4% and 104% with OVCAR-8 ovarian; 97.4% and 110% in the assay with OVCAR-5 ovarian; 122% and 113% in the assay with SK-OV-3 ovarian; 99.1% with IGROV1 ovarian. In addition, the growth with OVCAR-3 ovarian was 88.5% and 112%; with HS 578T breast, 101% and 112%; with NCI/ADR-RES ovarian it was 110% and 113%; in the assay on T-47D breast, 85.8% and 95.4%; with BT-549 breast, 101% and 111%; in the assay on MDA-MB-435 melanoma, 97.3%. Also, the growth with SW-620 colon was 69.2% and 98%; in the assay on MCF7 breast, 70.9%; in the assay on HCT-116 colon it was 99%; with HCC-2998 colon, 109%; in the assay with KM12 colon, 81.8% and 95.8%.
In the case of `COCC1OC2OC3C(COC)OC(OC4C(COC)OC(OC5C(COC)OC(OC6C(COC)OC(OC7C(COC)OC(OC8C(COC)OC(OC1C(O)C2O)C(O)C8O)C(O)C7O)C(O)C6O)C(O)C5O)C(O)C4O)C(O)C3O` (configuration not stated) (tested in a mixture with another compound), the growth in the assay with MOLT-4 leukemia was 99.6%; in the assay on SR leukemia, 91.3%; in the assay with OVCAR-8 ovarian, 114%; with OVCAR-5 ovarian it was 104%; in the assay with OVCAR-4 ovarian it was 111%; with SK-OV-3 ovarian, 117%. The growth in the assay on IGROV1 ovarian was 184%; in the assay on OVCAR-3 ovarian, 119%; in the assay with HS 578T breast, 105%; with NCI/ADR-RES ovarian, 127%; in the assay on T-47D breast, 113%; in the assay on MDA-MB-435 melanoma, 117%. Moreover, the growth is 109% in the assay on SW-620 colon; 101% with MCF7 breast; 120% with HCT-116 colon; 89.4% in the assay with HCC-2998 colon; 109% in the assay on KM12 colon.
As for `Cc1ccc(C(=O)O[C@H](C(=O)O)[C@H](OC(=O)c2ccc(C)cc2)C(=O)O)cc1`, the growth is 90.9% with MOLT-4 leukemia; 106% in the assay with RPMI-8226 leukemia; 98.8% with OVCAR-8 ovarian; 114% in the assay on OVCAR-5 ovarian; 96.9% in the assay on SK-OV-3 ovarian; 103% with IGROV1 ovarian. Also, the growth in the assay with OVCAR-3 ovarian is 111%; with HS 578T breast, 128%; with NCI/ADR-RES ovarian, 99.1%; in the assay with BT-549 breast it was 101%; with MDA-MB-435 melanoma, 104%; with SW-620 colon it was 105%. Also, the growth is 105% in the assay with MCF7 breast, 103% with HCT-116 colon, 111% in the assay with HCC-2998 colon and 112% in the assay with KM12 colon.
Regarding `CC1OC(=O)C(C(C)C)NC(=O)C(C(C)C)OC(=O)C(C(C)C)NC(=O)C(C)OC(=O)C(C(C)C)NC(=O)C(C(C)C)OC(=O)C(C(C)C)NC(=O)C(C)OC(=O)C(C(C)C)NC(=O)C(C(C)C)OC(=O)C(C(C)C)NC1=O` (configuration not stated), the growth in the assay with MOLT-4 leukemia was -26.4% (active); in the assay with SR leukemia, -14.6% (active); with RPMI-8226 leukemia it was -23.2% (active); with OVCAR-5 ovarian, -39.6% (active); in the assay on OVCAR-4 ovarian, -17% (active); in the assay on SK-OV-3 ovarian, -13.3% (active). For the same compound, the growth with IGROV1 ovarian is -25% (active); in the assay with OVCAR-3 ovarian it was -18.9% (active); in the assay on NCI/ADR-RES ovarian, 0.571% (active); in the assay with T-47D breast, -15.2% (active); in the assay with BT-549 breast, -42.5% (active); with MDA-MB-435 melanoma, 3.94% (active). Further, the growth was 3.61% (active) in the assay with SW-620 colon; -31.7% (active) with MCF7 breast; -69% (active) in the assay on HCT-116 colon; -16.5% (active) in the assay with HCC-2998 colon; 0.9% (active) with KM12 colon.
With `NC(=O)c1c(Br)c(Br)c(Br)c(Br)c1C(=O)O` (tested in a mixture with another compound), the growth in the assay with SR leukemia is 52.6% and 86.2%; with RPMI-8226 leukemia, 101% and 97.9%; with OVCAR-8 ovarian, 97.5% and 96.6%; with OVCAR-5 ovarian it was 94.5% and 97.3%; in the assay with SK-OV-3 ovarian it was 113% and 102%; in the assay on IGROV1 ovarian, 124% and 110%. Besides, the growth was 111% and 112% in the assay on OVCAR-3 ovarian; 114% and 115% with HS 578T breast; 103% and 100% in the assay with NCI/ADR-RES ovarian; 104% and 96.8% in the assay with BT-549 breast; 92.5% and 102% in the assay on MDA-MB-435 melanoma; 97.5% and 105% with SW-620 colon. The growth in the assay on MCF7 breast was 79.5% and 88.8%; in the assay on HCT-116 colon, 97.8% and 105%; in the assay on HCC-2998 colon it was 104% and 103%; in the assay on KM12 colon, 103% and 102%.
`CC(C)c1cccc(C(C)C)c1O`: the growth was 84% and 115% with MOLT-4 leukemia; 101% and 100% in the assay with RPMI-8226 leukemia; 102% in the assay on OVCAR-8 ovarian; 106% and 112% in the assay on OVCAR-5 ovarian; 113% and 96.9% in the assay on SK-OV-3 ovarian; 107% in the assay with IGROV1 ovarian. For the same compound, the growth is 105% and 94.9% in the assay on HS 578T breast; 108% and 106% in the assay with NCI/ADR-RES ovarian; 95% and 93.2% in the assay on T-47D breast; 104% and 97.8% with BT-549 breast; 104% and 100% in the assay with MDA-MB-435 melanoma; 106% and 112% with SW-620 colon. Moreover, the growth is 91.1% in the assay on MCF7 breast; 101% and 95.8% in the assay with HCT-116 colon; 105% and 115% in the assay with HCC-2998 colon; 111% and 105% in the assay on KM12 colon.
On to `CCC1CCC(=O)O1` (configuration not stated), for which the growth in the assay with MOLT-4 leukemia was 98.3% and 116%; with RPMI-8226 leukemia, 104% and 114%; with OVCAR-8 ovarian, 109% and 118%; in the assay on OVCAR-5 ovarian, 106% and 111%; in the assay on SK-OV-3 ovarian, 95.2% and 119%; in the assay on IGROV1 ovarian it was 105% and 110%. The growth with OVCAR-3 ovarian was 108% and 110%; with HS 578T breast, 106% and 108%; in the assay with NCI/ADR-RES ovarian, 112% and 124%; in the assay with T-47D breast, 93.5% and 118%; with BT-549 breast it was 116% and 129%; in the assay with MDA-MB-435 melanoma it was 109%. Moreover, the growth with SW-620 colon is 111% and 106%; with MCF7 breast it was 90.5% and 105%; in the assay on HCT-116 colon it was 106% and 107%; in the assay with HCC-2998 colon, 109%; in the assay with KM12 colon it was 99.7% and 108%.
In the case of `COc1ccc(N)cc1N`, the growth in the assay on MOLT-4 leukemia was 163%; in the assay with RPMI-8226 leukemia, 90.1%; in the assay on OVCAR-5 ovarian, 98.5%; in the assay with OVCAR-4 ovarian, 97.6%; in the assay with SK-OV-3 ovarian, 100%; with OVCAR-3 ovarian it was 120%. The growth in the assay on HS 578T breast was 108%; in the assay with NCI/ADR-RES ovarian, 106%; in the assay on T-47D breast, 96.1%; with BT-549 breast, 112%; in the assay on MDA-MB-435 melanoma it was 122%; in the assay with SW-620 colon, 107%. Also, the results for the growth in the assay with MCF7 breast, in the assay on HCT-116 colon and in the assay with HCC-2998 colon were 94.8%, 108% and 119%, respectively.

These data come from PubChem BioAssay (NCI).
